Measurements from PubChem BioAssay (NCATS).
Where “and” joins values, the source holds several entries; their conditions need not be identical. Identical values can stand only once. Results filed as inconclusive are left out. Calls of active or inactive are those of the source. Unless noted, calls come from the whole dose curve; as a rule, active = well fitted curve in the direction sought with a large enough effect; inconclusive = small, poorly fitted or top-dose-only effect, or another doubt; inactive = no such curve, though single readings can be large; an effect the other way counts as inactive or inconclusive.

Key:
[1] = target: Catechol O-methyltransferase (Homo sapiens) (UniProt P21964); experiment: Confirmatory Screen for Target Class Profiling of Small Molecule Inhibitors of Methyltransferases (AID 1745852; calls by dose curve; note: potency is the fitted concentration of half-maximal effect; for activity change, negative = inhibition: % is set by controls: 0 for no effect and ±100 for the full control effect); settings: MTase-Glo luminescence, SAH detection, recombinant enzyme; measured here: COMT max response; stronger effect = lower value
Chain of Catechol O-methyltransferase (Homo sapiens) (P21964 whole entry, looked up): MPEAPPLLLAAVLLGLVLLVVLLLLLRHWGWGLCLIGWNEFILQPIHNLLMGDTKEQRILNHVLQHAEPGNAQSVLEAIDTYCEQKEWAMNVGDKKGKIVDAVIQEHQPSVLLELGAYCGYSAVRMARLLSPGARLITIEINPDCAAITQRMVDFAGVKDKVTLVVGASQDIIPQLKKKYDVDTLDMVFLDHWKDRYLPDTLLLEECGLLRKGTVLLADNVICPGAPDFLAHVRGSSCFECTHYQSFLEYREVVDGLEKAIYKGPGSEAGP

[2] = target: Guanidinoacetate N-methyltransferase (Homo sapiens) (UniProt Q14353); experiment: as above; settings: MTase-Glo luminescence, SAH detection, recombinant enzyme; activity change, negative = inhibition: at 57.3 µM (top of the series) unless noted; series mostly up to 57.3 µM
[3] = target: Nicotinamide N-methyltransferase (Homo sapiens) (UniProt P40261); experiment: as above; settings: MTase-Glo luminescence, SAH detection, recombinant enzyme; measured here: NNMT max response; stronger effect = lower value
Chain of Nicotinamide N-methyltransferase (Homo sapiens) (P40261 whole entry, looked up): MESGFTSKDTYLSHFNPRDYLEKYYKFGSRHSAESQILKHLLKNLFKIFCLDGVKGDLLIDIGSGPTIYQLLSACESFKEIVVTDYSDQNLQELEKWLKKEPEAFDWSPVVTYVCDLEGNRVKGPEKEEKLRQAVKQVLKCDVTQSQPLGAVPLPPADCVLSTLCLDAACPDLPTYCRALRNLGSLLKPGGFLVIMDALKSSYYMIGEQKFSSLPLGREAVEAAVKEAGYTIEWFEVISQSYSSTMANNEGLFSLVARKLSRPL

[4] = target: Phenylethanolamine N-methyltransferase (Homo sapiens) (UniProt P11086); experiment: as above; settings: MTase-Glo luminescence, SAH detection, recombinant enzyme; measured here: PNMT max response; stronger effect = lower value
Chain of Phenylethanolamine N-methyltransferase (Homo sapiens) (P11086 whole entry, looked up): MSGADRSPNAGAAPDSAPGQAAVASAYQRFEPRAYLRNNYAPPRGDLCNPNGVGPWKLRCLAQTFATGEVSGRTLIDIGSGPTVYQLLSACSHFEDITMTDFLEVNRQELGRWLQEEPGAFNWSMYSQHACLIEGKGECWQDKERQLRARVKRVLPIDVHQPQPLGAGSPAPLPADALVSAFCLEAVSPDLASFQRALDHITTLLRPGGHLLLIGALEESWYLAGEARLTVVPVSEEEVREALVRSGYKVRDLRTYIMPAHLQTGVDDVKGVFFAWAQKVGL

[5] = target: Glutathione peroxidase 1 (Homo sapiens) (UniProt P07203); experiment: Primary qHTS Assay for Inhibitors of Recombinant Selenoprotein Glutathione Peroxidase 1 (GPX1) (AID 1845191); settings: recombinant GPX1, GR-coupled NADPH fluorescence, 15 min; series mostly up to 48.8 µM; note: nearly all actives have a fitted effect of over 65% in size
Chain of Glutathione peroxidase 1 (Homo sapiens) (P07203 whole entry, looked up): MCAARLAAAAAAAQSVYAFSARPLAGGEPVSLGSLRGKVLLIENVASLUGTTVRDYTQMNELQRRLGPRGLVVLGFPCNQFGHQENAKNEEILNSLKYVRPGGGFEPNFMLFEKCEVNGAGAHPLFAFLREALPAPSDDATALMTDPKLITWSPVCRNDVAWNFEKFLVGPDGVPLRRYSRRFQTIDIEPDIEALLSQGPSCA
Summary of the method: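 GPX1 10 nM, GR 100 nM, GSH 1 mM, NADPH 0.5 mM, CHP 0.5 mM (final). 30-min cpd preincubation, RT. Ex340/Em450 read t=0, t=15 min.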

[6] = target: Phospholipid hydroperoxide glutathione peroxidase GPX4 (Homo sapiens) (UniProt P36969); experiment: Primary qHTS Assay for Inhibitors of Recombinant Selenoprotein Glutathione Peroxidase 4 (GPX4) (AID 1845192); settings: recombinant GPX4, GR-coupled NADPH fluorescence, 15 min; series mostly up to 50 µM; note: nearly all actives have a fitted effect of over 65% in size; for activity change, negative = inhibition: % is set by controls: 0 for no effect and ±100 for the full control effect
Chain of Phospholipid hydroperoxide glutathione peroxidase GPX4 (Homo sapiens) (P36969 whole entry, looked up): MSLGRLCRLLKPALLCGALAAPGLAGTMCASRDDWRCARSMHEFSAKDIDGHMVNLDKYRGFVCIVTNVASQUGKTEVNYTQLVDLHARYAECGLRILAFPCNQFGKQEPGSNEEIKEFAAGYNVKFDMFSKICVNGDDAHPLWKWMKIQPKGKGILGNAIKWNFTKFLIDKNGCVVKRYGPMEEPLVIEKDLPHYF
Summary of the method: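 qHTS, GR-coupled: GPX4 200 nM + cpd 30 min RT → GSH 1 mM, NADPH 0.5 mM, GR 100 nM → CHP 0.5 mM start; fluor 340/450 at t0 and t15 min; no-enzyme wells as control.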

[7] = target: Luciferin 4-monooxygenase (Photinus pyralis) (UniProt P08659); experiment: Primary firefly luciferase (FLuc) qHTS assay for identification of artifact compounds. (AID 1845220); settings: purified firefly luciferase, luminescence, 5 min; series mostly up to 54.1 µM; note: nearly all actives have a fitted effect of over 60% in size;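 for activity change, negative = inhibition: plate controls were DMSO vehicle for no effect and no enzyme for full effect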
Summary of the method: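 qHTS, 15 min compound preincubation with substrate (10 uM luciferin, 10 uM ATP) at RT, then 10 nM FLuc; 5 min; luminescence; % inhibition vs no-enzyme/DMSO controls, 4-parameter Hill fit.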

[8] = Primary fluorescence-based thiol-reactive (MSTI) qHTS assay for identification of artifact compounds. (AID 1845221); settings: MSTI thiol-reactivity probe, 1 h; series mostly up to 53.8 µM; note: nearly all actives have a fitted effect of over 65% in size; note: potency is the fitted concentration of half-maximal effect
Summary of the method: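 Compounds were incubated 1 h at room temperature in the dark with the MSTI probe (4 uM) in PBS pH 7.4, 2% DMSO. Signals were normalized between Acetyl-MSTI and MSTI.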

[9] = system: Nanoluciferase (engineered Oplophorus gracilirostris luciferase); experiment: Primary Nanoluciferase (NLuc) qHTS assay for identification of artifact compounds. (AID 1845222); settings: NLuc-conditioned medium, Nano-Glo luminescence, 5 min; series mostly up to 54.1 µM
Summary of the method: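 Luminescence read-out of secreted NLuc in S16 cell conditioned medium (1:55); compounds tested with 15 min RT preincubation, then Nano-Glo substrate 1:100, 5 min. % inhibition vs no-enzyme and DMSO controls, 4-parameter Hill fit.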

[10] = NCATS anti-infectives library activity on HEK293 viability as a counter-qHTS vs the C. elegans viability qHTS (AID 1745854); settings: HEK293 viability counter-screen; series mostly up to 41.8 µM; note: % is set by controls: 0 for no effect and ±100 for the full control effect
Summary of the method: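 CellTiter-Glo luminescence, read on a CCD imager, scored viability of HEK293 cells after 24 hr compound exposure at 37C. Library tested in several concentrations, 1:5 steps, up to 41.7 uM; digitonin served as control.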

[11] = target: Rap guanine nucleotide exchange factor 4 (Homo sapiens) (UniProt Q8WZA2); experiment: Confirmatory qHTS for agonist of cAMP-regulated guanine nucleotide exchange factor 4 (EPAC2) (AID 1645884); settings: EPAC2 GEF activity, Rap1B-BODIPY-GDP fluorescence, percent relative to cAMP agonist control; series mostly up to 154 µM;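 note: nucleotide exchange releases bodipy-GDP from Rap1 and this lowers its fluorescence; % is set by controls: 0 for no effect and ±100 for the full control effect; nearly all actives have a fitted effect of over 65% in size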
Chain of Rap guanine nucleotide exchange factor 4 (Homo sapiens) (Q8WZA2 whole entry, looked up): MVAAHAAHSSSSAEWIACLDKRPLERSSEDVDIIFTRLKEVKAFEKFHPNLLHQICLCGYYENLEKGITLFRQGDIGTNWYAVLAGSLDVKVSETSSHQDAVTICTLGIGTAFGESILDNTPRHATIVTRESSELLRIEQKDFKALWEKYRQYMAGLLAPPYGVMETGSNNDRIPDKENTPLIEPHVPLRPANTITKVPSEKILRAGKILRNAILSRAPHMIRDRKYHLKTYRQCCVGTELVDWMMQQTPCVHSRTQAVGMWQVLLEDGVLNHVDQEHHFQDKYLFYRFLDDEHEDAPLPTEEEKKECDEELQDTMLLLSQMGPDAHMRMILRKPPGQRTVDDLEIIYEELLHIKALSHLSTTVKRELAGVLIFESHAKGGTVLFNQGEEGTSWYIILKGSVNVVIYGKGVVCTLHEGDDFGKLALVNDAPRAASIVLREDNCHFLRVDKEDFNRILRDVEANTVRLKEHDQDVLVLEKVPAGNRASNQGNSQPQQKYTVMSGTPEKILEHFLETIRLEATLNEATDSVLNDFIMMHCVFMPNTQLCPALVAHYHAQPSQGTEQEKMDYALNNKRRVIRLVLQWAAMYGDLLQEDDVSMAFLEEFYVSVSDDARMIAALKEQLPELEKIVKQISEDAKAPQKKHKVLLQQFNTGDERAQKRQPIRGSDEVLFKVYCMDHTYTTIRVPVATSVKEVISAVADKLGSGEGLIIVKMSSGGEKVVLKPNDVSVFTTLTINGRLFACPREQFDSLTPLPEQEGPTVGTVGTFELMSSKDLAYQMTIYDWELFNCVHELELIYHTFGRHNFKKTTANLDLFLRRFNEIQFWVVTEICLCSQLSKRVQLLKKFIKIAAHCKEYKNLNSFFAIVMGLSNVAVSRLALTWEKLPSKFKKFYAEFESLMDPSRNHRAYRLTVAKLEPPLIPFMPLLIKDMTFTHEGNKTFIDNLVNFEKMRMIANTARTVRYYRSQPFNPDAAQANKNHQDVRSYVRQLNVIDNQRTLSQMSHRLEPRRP

[12] = target: Rap guanine nucleotide exchange factor 4 (Homo sapiens) (UniProt Q8WZA2); experiment: Confirmatory qHTS for antagonist of cAMP-regulated guanine nucleotide exchange factor 4 (EPAC2) (AID 1645885); settings: EPAC2 Rap1B-BODIPY-GDP exchange fluorescence, biochemical; series mostly up to 114 µM; note: nearly all actives have a fitted effect of over 25% in size; note: potency is the fitted concentration of half-maximal effect
[13] = target: Rap guanine nucleotide exchange factor 3 (Homo sapiens) (UniProt O95398); experiment: Counterscreen qHTS for antagonist of cAMP-regulated guanine nucleotide exchange factor 3 (EPAC1) (AID 1645888); settings: Rap1B-BODIPY-GDP nucleotide exchange, fluorescence; series mostly up to 154 µM;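 note: fluorescence loss as bound BODIPY-GDP is released from Rap1B; % of control where 0% means no effect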
Chain of Rap guanine nucleotide exchange factor 3 (Homo sapiens) (O95398 whole entry, looked up): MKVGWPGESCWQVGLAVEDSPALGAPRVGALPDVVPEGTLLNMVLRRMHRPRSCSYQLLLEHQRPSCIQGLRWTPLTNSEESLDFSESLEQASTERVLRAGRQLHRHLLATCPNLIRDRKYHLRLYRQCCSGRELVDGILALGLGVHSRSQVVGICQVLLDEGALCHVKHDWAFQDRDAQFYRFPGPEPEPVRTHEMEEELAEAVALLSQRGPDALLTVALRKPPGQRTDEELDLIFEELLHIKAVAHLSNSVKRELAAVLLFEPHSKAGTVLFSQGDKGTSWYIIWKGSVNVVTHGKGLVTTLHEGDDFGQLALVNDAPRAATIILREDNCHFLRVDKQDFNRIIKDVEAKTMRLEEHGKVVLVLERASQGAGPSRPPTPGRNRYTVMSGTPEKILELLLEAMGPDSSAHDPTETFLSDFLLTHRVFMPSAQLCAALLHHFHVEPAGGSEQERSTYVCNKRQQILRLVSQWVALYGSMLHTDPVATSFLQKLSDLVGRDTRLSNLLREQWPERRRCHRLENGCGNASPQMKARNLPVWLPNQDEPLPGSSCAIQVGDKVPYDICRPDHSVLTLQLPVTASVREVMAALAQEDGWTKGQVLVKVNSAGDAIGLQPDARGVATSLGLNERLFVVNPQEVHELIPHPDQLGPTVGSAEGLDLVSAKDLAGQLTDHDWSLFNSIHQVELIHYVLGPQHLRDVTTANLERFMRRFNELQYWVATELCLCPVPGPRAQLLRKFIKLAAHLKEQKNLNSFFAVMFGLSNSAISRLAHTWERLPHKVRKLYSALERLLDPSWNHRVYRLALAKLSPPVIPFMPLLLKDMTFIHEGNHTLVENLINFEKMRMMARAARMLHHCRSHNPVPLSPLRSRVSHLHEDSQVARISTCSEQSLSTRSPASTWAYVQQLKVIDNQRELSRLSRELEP
Summary of the method: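 Measured: fluorescence of BODIPY-GDP bound to Rap1B, which falls as exchange proceeds. Conditions include 50 uM competing GDP, 5 and 30 min reads, and a later cAMP challenge for antagonist detection.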

| SMILES | activity [1] | activity change, negative = inhibition [2] | activity [3] | activity [4] | Potency [5] | Potency [6] | Potency [7] | Potency [8] | Potency [9] | outcome [10] | Potency [2] | outcome [11] | Potency [12] | outcome [13] |
| --- | --- | --- | --- | --- | --- | --- | --- | --- | --- | --- | --- | --- | --- | --- |
| COc1cc(N2CCC(O)CC2)ccc1Nc1cc(Nc2ccccc2S(=O)(=O)C(C)C)c2cc[nH]c2n1 | 2.25% | 0% | -6.54% | 0.382% | inactive | inactive | inactive | 0.927 µM (active) | inactive |  |  |  |  |  |
| NS(=O)(=O)OC[C@@H]1C[C@@H](n2ccc3c(N[C@H]4CCc5ccccc54)ncnc32)C[C@@H]1O | -6.43% and -2.13% | -2.34% and 2.95% | -12% and -2.45% | -79.3% and -73.9% | inactive | inactive | inactive | inactive | inactive | inactive |  |  |  |  |
| COc1cc2c(Nc3ccc(Cl)c(Cl)c3F)ncnc2cc1OCC1C[C@@H]2CN(C)C[C@@H]2C1 (some centres not stated) | -81.3% |  | -73.4% | -80.2% | inactive | inactive | inactive |  | inactive |  | 24.1 µM (active) |  |  |  |
| CCc1nc(C(N)=O)c(Nc2ccc(N3CCC(N4CCN(C)CC4)CC3)c(OC)c2)nc1NC1CCOCC1 | -34.5% |  | -16.4% | -59.8% | inactive | inactive | inactive |  | inactive |  | 26.6 µM (active) |  |  |  |
| CC1=CC(=O)CC(C)(C)C1CCC(C)OC1OC(COC(=O)c2cc(O)c(O)c(O)c2)C(O)C(O)C1O (configuration not stated) | -58.9% | 0% [at 29.8 µM] | 2.37% | 0% | inactive | inactive | inactive | 1.16 µM (active) | inactive |  |  |  |  |  |
| COc1cc(C2Oc3c(OC)cc(CCCO[C@@H]4O[C@H](CO)[C@@H](O)[C@H](O)[C@H]4O)cc3C2CO)ccc1O (some centres not stated) | -72% | 2.87% [at 29.8 µM] | 0% | 4.57% | inactive | inactive | inactive | 13 µM (active) | inactive |  |  |  |  |  |
| C=C1[C@H]2[C@H](O[C@@H]3O[C@H](COC(=O)/C=C/c4cc(OC)c(O)c(OC)c4)[C@@H](O)[C@H](O)[C@H]3O)OC=C(C(=O)O)[C@H]2C[C@@H]1O | -50.9% | 0% [at 19.1 µM] | 0% | 5.16% | inactive | inactive | inactive | 7.07 µM (active) | inactive |  |  |  |  |  |
| O=C(O)c1cc(O)c2cccc(O)c2c1O[C@@H]1O[C@H](CO)[C@@H](O)[C@H](O)[C@H]1O | -4.06% |  | -68.8% | -8.77% | inactive | inactive | inactive | 2.07 µM (active) |  |  | 29.8 µM (active) |  |  |  |
| CC(=O)NCCCCn1c2c(c3ccccc31)C(=O)NCC2 | -9.83% | -8.34% | -4.05% | -4.46% | inactive | inactive | inactive | inactive | inactive |  |  |  |  |  |
| COCCN(C)Cc1ccc2nc3sc(C(=O)N(C)C4CCCCC4)cn3c2c1 | -4.7% | 0% | 1.46% | -2.94% | inactive | inactive | inactive |  | inactive |  |  |  |  |  |
| CCCCC(CC)COC(=O)CC(C(=O)OCC(CC)CCCC)S(=O)(=O)O (configuration not stated) |  |  |  |  | inactive |  |  |  |  | inactive |  | inactive | 39.3 µM (active) and 31.2 µM (active) |  |
| CC(CCC1C(C(=O)O)=CC(=O)CC1(C)C)O[C@@H]1O[C@H](CO)[C@@H](O)[C@H](O)[C@H]1O (some centres not stated) | -82.7% | -6.33% | -5.15% | -4.16% | inactive | inactive | inactive | 5.85 µM (active) | inactive |  |  |  |  |  |
| CC(C)(O)C1CC=C(C(=O)OCC2OC(Oc3c(O)cc(C(=O)O)cc3O)C(O)C(O)C2O)CC1 (configuration not stated) | -71.8% | -3.66% [at 29.8 µM] | -2.85% | -2.18% | inactive | inactive | inactive | 0.822 µM (active) | inactive |  |  |  |  |  |
| COc1cc(/C=C/c2cc(O)cc(O[C@@H]3O[C@H](CO)[C@@H](O)[C@H](O)[C@H]3O)c2)ccc1O | -45% | 0.569% [at 29.8 µM] | -2.24% | 1.65% | inactive | inactive | inactive | inactive | inactive |  |  |  |  |  |
| OC[C@H]1O[C@@H](Oc2ccc(O)c3cccc(O)c23)[C@H](O)[C@@H](O)[C@@H]1O | -82.3% |  | -18.4% | -70.9% | inactive | inactive | inactive | 0.927 µM (active) |  |  | 16.8 µM (active) |  |  |  |
| CNC1CCN(C(Cc2cccc(-c3ccncc3)c2)C(=O)c2sc3c(F)ccc(F)c3c2Cl)CC1 (configuration not stated) | -12.3% |  | -78% | -11.9% |  |  |  |  |  |  | 48.2 µM (active) |  |  |  |
| CC(C)(C)NC(=O)[C@@H]1C[C@@H]2CCCC[C@@H]2CN1C[C@@H](O)[C@H](Cc1ccccc1)NC(=O)[C@H](CC(N)=O)NC(=O)c1ccc2ccccc2n1 |  |  |  |  |  |  |  |  |  |  |  | inactive | inactive | inactive |
| CC1(C)O[C@@]2(C)CC[C@@H]1C[C@@H]2OC1OC(CO)C(O)C(O)C1O (some centres not stated) | -67.5% | 2.82% | 4.92% | 0.858% | inactive | inactive | inactive | 7.36 µM (active) | inactive |  |  |  |  |  |
